The values below come from ChEMBL document CHEMBL3433997, “St. Jude Leishmania screening dataset” (2016).

Usually inhibition stands for the drop in the measured response relative to a control, in per cent.

Common to all, as to assay type: functional
The target of assay [1] is Solute carrier family 2, facilitated glucose transporter member 1 (Homo sapiens) (UniProt P11166). Put plainly: ST_JUDE_LEISH: Cytotoxicity at 2uM final concentration against transgenic Leishmania Mexicana promastigotes LmGLUT1 that are glucose transport deficient and complemented with the human glucose transporter GLUT1. Activity is measured by DNA content using SYBR green in vitro.

Assay [2] concerns the target Hexose transporter 1 (Plasmodium falciparum) (UniProt O97467). Put plainly: ST_JUDE_LEISH: Cytotoxicity at 2uM final concentration against transgenic Leishmania Mexicana promastigotes LmPfHT that are glucose transport deficient and complemented with the Plasmodium falciparum hexose transporter. Activity is measured by DNA content using SYBR green in vitro.
Assay [3] concerns the target Glucose transporter (Leishmania mexicana) (UniProt O61059). Description: ST_JUDE_LEISH: Cytotoxicity at 2uM final concentration against transgenic Leishmania Mexicana promastigotes LmGT2 that are glucose transport deficient and complemented with the L. Mexicana glucose transporter 2. Activity is measured by DNA content using SYBR green in vitro.

SMILES strings stand for the structures.

Solute carrier family 2, facilitated glucose transporter member 1 (Homo sapiens), sequence (P11166 whole entry): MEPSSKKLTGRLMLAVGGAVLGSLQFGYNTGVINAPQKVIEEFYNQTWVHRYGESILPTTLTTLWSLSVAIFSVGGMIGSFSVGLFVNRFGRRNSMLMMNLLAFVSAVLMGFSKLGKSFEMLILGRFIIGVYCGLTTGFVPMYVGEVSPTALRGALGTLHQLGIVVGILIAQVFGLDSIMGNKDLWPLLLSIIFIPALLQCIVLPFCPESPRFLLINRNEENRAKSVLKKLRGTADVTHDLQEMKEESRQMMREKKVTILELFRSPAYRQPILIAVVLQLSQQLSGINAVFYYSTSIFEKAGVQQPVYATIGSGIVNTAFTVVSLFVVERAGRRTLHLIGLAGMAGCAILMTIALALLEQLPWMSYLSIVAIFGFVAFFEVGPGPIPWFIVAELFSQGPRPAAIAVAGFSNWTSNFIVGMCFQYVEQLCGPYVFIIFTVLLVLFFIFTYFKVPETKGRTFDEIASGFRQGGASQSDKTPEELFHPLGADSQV

Take `FC(F)(F)c1ccc2c(NCCc3ccccc3)ccnc2c1`: the inhibition in assay [1] is 4.24%; in assay [2] it was 5.12%; in assay [3], 3.79%.
Taken in the same sequence, the figures for `CN1CCN(c2cccc(-c3nnc(-c4ccc(OCC(=O)NCc5cccc(C(F)(F)F)c5)c([N+](=O)[O-])c4)o3)c2)CC1` were 8.88%, 8.11% and 6.46%.
For the molecule `CC1(C)N=C(N)N=C(N)N1OCc1ccc2ccccc2c1`, the inhibition stood at 8.29% in assay [1], 7.22% in assay [2] and 6.67% in assay [3].
Taken in the same sequence, the figures for `O=C(/C=C/c1ccccc1O)NCCCCCN1CCC(c2c[nH]c3ccccc23)CC1` were 3.82%, 2.03% and 1.37%.
Taken in the same sequence, the figures for `Cc1cc(N[C@@H](Cc2ccccc2)C(=O)NCCOc2ccccc2)nc(NCCc2cccs2)n1` were 8.11%, 7.52% and 6.47%.
For `N=C(N)Nc1nc(-c2ccc(NCc3ccc(CNc4cccc(-c5csc(NC(=N)N)n5)c4)cc3)cc2)cs1`, the inhibition was determined as 0.36% in assay [1], 1.69% in assay [2] and 1.12% in assay [3].
For `COc1ccc2nc3cc(Cl)ccc3c(NCCc3ccccc3)c2c1` the same measures were 1.15%, 1.24% and -0.37%.
Taken in the same sequence, the figures for `N=C(N)NC(=O)Nc1cc(F)c(Cl)c(Cl)c1` were 12.8%, 10.5% and 6.35%.
For `CC(C)(CNC(=O)C1CCN(CCOc2ccc(F)c(F)c2)CC1)c1nc(-c2ccc(Cl)c(O)c2)c(-c2ccncc2)[nH]1` the same measures were 4.62%, 4.16% and 5.08%.
As to `CC(C)(C)c1nn(-c2ccc(Cl)cc2)c2[nH]c(=O)c(CNCc3cccs3)cc12`, the inhibition in assay [1] came out at 3.3%; in assay [2], 3.24%; in assay [3], 2.34%.
For `O=C(CCc1nc2c(cnn2-c2ccccc2)c(=O)[nH]1)NC1CCSc2ccccc21` (centres undefined) the same measures were 0.18%, 1.79% and -2.08%.
For `CCOc1ccc(OCC)c(N2CCN(CCCCNC(=O)c3ccc(NC(=O)c4ccc(Cl)cc4)cc3)CC2)c1`, the results for the inhibition in assay [1], in assay [2] and in assay [3] were 3.44%, 3.28% and 3.45%, respectively.
Taken in the same sequence, the figures for `Nc1cc(-c2cccc(Cl)c2)nn1-c1ccnc2cc(Cl)ccc12` were -0.77%, -0.13% and -4.37%.
Taken in the same sequence, the figures for `CCCc1cc(N2CCC(c3ccccc3)(N3CCCCC3)CC2)nc(Nc2ccc(OC)cc2)n1` were 15.7%, 16.5% and 6.08%.
For `Clc1cc(Cl)c2cc(CN[C@H]3CCC[C@@H]3CNc3nc4ccccc4[nH]3)[nH]c2c1` the same measures were 0.55%, 1.94% and 2.36%.
For `O=C(NCC1CCN(Cc2ccc3c(c2)OCCO3)C1)c1cc(-c2ccccc2F)cs1` (centres undefined), the inhibition turned out to be 4.88% in assay [1], 4.71% in assay [2] and 7.55% in assay [3].
Taken in the same sequence, the figures for `FC(F)(F)c1ccc2[nH]c(-c3ccc(-c4cccc(CN5CCN(CCN6CCOCC6)CC5)c4)cc3)nc2c1` were 1.77%, 3.69% and 2.25%.
In the case of `Cc1c(CNCCCNc2nc3ccccc3[nH]2)sc(C(F)F)c1Br`, the inhibition in assay [1] came to 3.07%; in assay [2], 0.8%; in assay [3], 1.17%.
